Screens (PubChem)
D2 ag-1 – Beta-Arrestin HTS for Positive Allosteric Modulators of the Human D2 Dopamine Receptor: Agonists | DiscoveRx PathHunter D2 beta-arrestin, luminescence, 90 min; 100% = 57 uM dopamine signal | activation, % (concentration not given with the values) | 360,000 tested, 0.084% active; in the data active = activation above about 40%
Target sequence (P14416 whole entry, looked up): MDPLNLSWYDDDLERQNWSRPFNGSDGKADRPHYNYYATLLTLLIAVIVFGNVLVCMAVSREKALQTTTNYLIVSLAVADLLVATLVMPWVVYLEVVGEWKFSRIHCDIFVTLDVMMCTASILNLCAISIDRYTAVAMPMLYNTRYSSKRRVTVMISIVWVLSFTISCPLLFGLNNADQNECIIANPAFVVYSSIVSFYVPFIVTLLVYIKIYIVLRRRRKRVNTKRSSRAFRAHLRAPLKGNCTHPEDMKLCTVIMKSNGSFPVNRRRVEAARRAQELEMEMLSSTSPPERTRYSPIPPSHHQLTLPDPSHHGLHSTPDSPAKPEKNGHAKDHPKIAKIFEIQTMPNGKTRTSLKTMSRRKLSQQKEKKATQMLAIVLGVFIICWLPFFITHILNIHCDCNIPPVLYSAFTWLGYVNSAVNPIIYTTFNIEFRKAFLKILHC
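DiscoveRx PathHunter D2 beta-arrestin cells (2,100/well) attached overnight, then compound-stimulated 90 min at 37 C in HBSS/10 mM HEPES/0.1% Tween-20 buffer; beta-galactosidase complementation read by luminescence after 1 h at ambient temperature. Dopamine 57 uM final (EC100) as control.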
D2 antag – HTS Assay for Allosteric Antagonists of the Human D2 Dopamine Receptor: Primary Screen for Antagonists; 340,000 tested, 2% active; D(2) dopamine receptor (Homo sapiens), P14416; HEK293 TREx D2 cells, calcium flux, dopamine EC80; inhibition, % at 10 µM; AID 485344, 2010; in the data active = inhibition above about 30%; inactive = below that, where a call was filed
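In this primary screen, negative modulation is detected by tracking calcium flux after an EC80 dopamine challenge in inducible HEK293 T-REx D2 cells preexposed to test compound for 180 s.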
D2 PAM-1 – HTS Assay for Positive Allosteric Modulators of the Human D2 Dopamine Receptor: Primary Screen for Potentiators. D(2) dopamine receptor (Homo sapiens), P14416. HEK293 T-REx D2, calcium flux, EC20 dopamine potentiation. potentiation, % at 10 µM. 340,000 tested, 0.34% active. AID 485347, 2010;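 active = potentiation over 3 SD above the plate norm, cut at about 30% in these data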
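Tetracycline-induced HEK293 T-REx cells force-coupled to calcium signalling expressed D2; compounds were pin-added after a 10 s baseline, read kinetically 180 s, then an EC20 dopamine challenge followed with a further 180 s calcium read.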
D2 ag-2 – HTS Assay for Allosteric Agonists of the Human D2 Dopamine Receptor: Primary Screen for Agonists | HEK293 T-REx D2 cells, calcium flux agonist mode | activation, % at 2 µM | 340,000 tested, 0.53% active | AID 485358, 2010;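 active = activation over 3 SD above normal in the single-dose calcium agonist read, cut at about 30% in these data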
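Agonism is scored from calcium flux in a force-coupled, inducible HEK293 cell line expressing D2, read kinetically for 180 s after compound addition against dopamine controls.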
D2 PAM-2 – Beta-Arrestin HTS for Positive Allosteric Modulators of the Human D2 Dopamine Receptor: Potentiators. potentiation, % (no concentration beside the values). AID 624464, 2012. 360,000 tested, 0.23% active. DiscoveRx D2 beta-arrestin cells, luminescence, 90 min; 100% = 57 uM dopamine signal; in the data active = potentiation above about 50%
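D2 cells co-treated with compound plus 50 nM dopamine (EC20) for 90 min at 37 deg C to detect potentiation. Beta-arrestin recruitment was read as enzyme-fragment luminescence after 1 h at ambient temperature. Full response was set by 57 uM dopamine.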
Large screens that a line does not name were inactive. Hits are enriched below; roughly 2.4% of the tested compounds scored in any of these assays.

COc1ccc(S(=O)(=O)c2c(Nc3c(C)cccc3C)sc(C(=O)c3ccc4c(c3)OCO4)c2N)cc1	none (no result: D2 ag-1, D2 antag, D2 PAM-2)
COc1ccc(Cl)cc1NC(=O)CN(C)C(=O)CCC(=O)c1cc(C)sc1C	D2 antag 62
Cc1cc(Oc2ccc(C#N)cc2)nc(NCc2ccccc2)n1	D2 antag 42
Cc1ccc(NC(=O)C2CCN(S(=O)(=O)c3c(C)noc3/C=C/N(C)C)CC2)cc1	none
Cc1ccc(Nc2nnc(SC(C)C(=O)NCC3CCCO3)s2)cc1C (stereo not given)	none
Cc1cccc(C(=O)O/N=C(\N)c2ccc(Br)cc2)c1	D2 ag-1 inconclusive, D2 PAM-2 138.2
CC1CCC(NC(=O)CN2CCC(n3nnc4cc(F)ccc43)CC2)CC1 (stereo not given)	D2 antag 41
COc1ccc(Nc2nc(CC(C)=O)ns2)cc1	none
Cc1ccc(N2C(=O)c3cccc4c(N)ccc(c34)C2=O)c2cccnc12	D2 ag-2 84
COc1ccc(CNS(=O)(=O)c2ccc3c(c2)N(C(C)=O)CCO3)cc1	none
N#Cc1ccc(NC(=O)COCc2cc(-c3ccco3)on2)cc1	none (no result: D2 ag-1, D2 antag, D2 PAM-2)
S=C(Nc1ccc(Cl)cc1Cl)NC1CCN(Cc2ccccc2)CC1	D2 antag 75
CC(C)(C)CC(C)(C)NC(=S)NC1CCN(Cc2ccccc2)CC1	D2 antag 66
COc1ccccc1N1CCN(S(=O)(=O)c2ccc(-c3cc(C(F)(F)F)on3)s2)CC1	none (no result: D2 ag-1, D2 antag, D2 PAM-2)
CCOC(=O)c1ccccc1NC(=O)CSc1nc2cn(CC)nc2c(=O)n1Cc1ccc(Cl)cc1	none (no result: D2 ag-1, D2 antag, D2 PAM-2)
O=C(NCCC1=CCCCC1)C1CCN(c2nnc(-n3cccc3)s2)CC1	D2 antag 47.8
Cc1cccc(C(=O)NC(=S)N2CCc3ccccc3C2)c1	none
Cc1cccc(Cn2c(CNS(=O)(=O)c3ccc4c(c3)CCCC4)nc3cccnc32)c1	none (no result: D2 ag-1, D2 antag, D2 PAM-2)
CCOC(=O)C1CCN(CC(O)COc2ccc(C(C)(C)C)cc2)CC1 (stereo not given)	D2 ag-1 inconclusive
CSCCC(NC(=O)c1ccco1)C(=O)O (stereo not given)	D2 PAM-1 31
Cc1ccc(OCCCCN2CCCC(C)C2)c([N+](=O)[O-])c1 (stereo not given)	D2 antag 90.8
CC(C)N(Cc1nc(-c2ccccc2)no1)C(=O)CN1C(=O)c2ccccc2C1=O	D2 PAM-1 36
Cc1ccc(C)n1-c1ccc(C(=O)NC2CCN(Cc3ccccc3)CC2)cc1	D2 antag 84.8
Cc1ccc([N+](=O)[O-])c(OCCN2CCC(Cc3ccccc3)CC2)c1	D2 antag 68
N#C/C(=C\c1ccncc1)c1nc2ccccc2[nH]1	none
Cc1ccc(N(Cc2ccccc2)C(=O)c2ccc(F)c(S(=O)(=O)N3CCOCC3)c2)cc1	D2 antag 59
CCCNC(=O)Nc1ccc2c(c1)N(C)C(=O)c1ccccc1S2	none
Cc1ccc(-c2cc(C(=O)Nc3ccc(SC(F)F)cc3)no2)cc1F	none (no result: D2 ag-1, D2 antag, D2 PAM-2)
OC(CNCc1ccc(Cl)cc1)COc1ccccc1 (stereo not given)	D2 antag 49.0
CN(C)c1ccc(CNC(=O)c2cc3ccccn3n2)cc1	none (no result: D2 ag-1, D2 antag, D2 PAM-2)
NC(=O)C1CCN(C(=O)c2ccc(NC(=O)c3nsc4ccccc34)cc2)CC1	none (no result: D2 ag-1, D2 antag, D2 PAM-2)
OCC1(Cc2ccccc2)CCCN(Cc2ccc(-c3ccco3)cc2)C1 (stereo not given)	D2 antag 54
CCC(C)C(NC(N)=O)C(=O)NC1CCC(C)CC1 (stereo not given)	D2 antag 33 (no result: D2 ag-1, D2 PAM-2)
C=CCn1c(SCc2cc(=O)n3ccsc3n2)nc2sc(C)c(C)c2c1=O	D2 PAM-1 36
COc1ccc(Cl)cc1C(=O)NCCCN1CCOCC1	none
COc1cc(S(=O)(=O)NCc2ccc3c(c2)OCO3)c(OC)cc1C	none
Cc1cccc(C)c1C(OCCN(C)C)C1CCCCC1 (stereo not given)	D2 antag 89
